This is part of a sample that, as a whole, favours compounds with a hit. Of some 79,000 tested, about 15% had one in any assay. Values without a mark were called inactive. The source made the active and inactive calls. Cut-off read from the data, not from the text of the source: active = growth inhibition above about 70%; inactive = the rest.

These results are taken from PubChem BioAssay (NCI).

Assay [1] in a line: NCI Yeast Anticancer Drug Screen. Data for the rad50 strain (AID 155).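 Note: 0% = growth of vehicle-only cultures of the same strain.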 The conditions noted are these: S. cerevisiae rad50 strain growth inhibition, stronger effect = higher value. In short, it runs like this:
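Relative growth inhibition (compound vs vehicle) was measured in yeast with a defined repair-gene alteration.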

Assay [2] can be described thus: NCI Yeast Anticancer Drug Screen. Data for the mec2-1 strain (AID 157). The conditions noted are these: S. cerevisiae mec2-1 strain, stronger effect = higher value. In short, it runs like this:
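Readout is yeast growth inhibition, normalised to vehicle-treated controls, in the mec2-1 strain exposed to compound.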

Assay [3] is described as follows: NCI Yeast Anticancer Drug Screen. Data for the sgs1 mgt1 strain (AID 161).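 Note: 0% = growth of cultures given vehicle only.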 The conditions noted are these: S. cerevisiae sgs1 mgt1 strain, stronger effect = higher value. In short, it runs like this: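 Compounds are added to genetically altered yeast, and growth is compared with cultures given vehicle alone to give percent inhibition.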
Assay [4] in a line: NCI Yeast Anticancer Drug Screen. Data for the cln2 rad14 strain (AID 165).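 Note: 0% = growth equal to vehicle treated cultures.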 The conditions noted are these: S. cerevisiae cln2 rad14 strain, stronger effect = higher value. In short, it runs like this:
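Relative to vehicle controls, growth inhibition of compound-treated cln2 rad14 yeast was recorded.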

A short description of assay [5]: NCI Yeast Anticancer Drug Screen. Data for the bub3 strain (AID 167). The conditions noted are these: S. cerevisiae bub3 mutant strain, stronger effect = higher value. In short, it runs like this:
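Screening used yeast with an engineered genetic alteration affecting cell cycle control. Compound-exposed cultures were compared with vehicle cultures, and reduced growth was taken as inhibition.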

The nature of assay [6]: NCI Yeast Anticancer Drug Screen. Data for the mlh1 rad18 strain (AID 175). As to conditions: S. cerevisiae mlh1 rad18 strain growth inhibition, stronger effect = higher value. In short, it runs like this: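 Test agents were incubated with a yeast strain of defined genotype (DNA damage repair defect). Inhibition of growth was derived by comparison with vehicle-exposed cultures.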
Setting [7] is: at 5.0 µM (retest, dose inferred, filed as 0.5).
[8] abbreviates: at 50.0 µM (retest, dose inferred, filed as 5.0).

`COc1cc(C2C(Cl)C(=O)N2NC(=O)c2ccc(NC(C)=O)cc2)cc(OC)c1OC` (configuration not stated): the growth inhibition in assay [1] (setting [7]) was 1%; in assay [1] (setting [8]), -16%; in assay [1] (at 50.0 µM), -8.6%; in assay [2] (setting [7]), -9%; in assay [2] (setting [8]) it was -16%; in assay [2] (at 50.0 µM), -10.1%. The growth inhibition in assay [3] (setting [7]) is -9%; in assay [3] (setting [8]), -7%; in assay [3] (at 50.0 µM), 8.15%; in assay [4] (setting [7]), -16%; in assay [4] (setting [8]) it was -5%; in assay [4] (at 50.0 µM), 19.1%. Moreover, the growth inhibition in assay [5] (setting [7]) is 3%; in assay [5] (setting [8]), -2%; in assay [5] (at 50.0 µM) it was -9.3%; in assay [6] (setting [7]), -10%; in assay [6] (setting [8]), 3%; in assay [6] (at 50.0 µM), 12.3%.
On to `CC(C)C(Sc1nc(-c2ccccc2)c(-c2ccccc2)[nH]1)c1n[nH]c(=S)n1-c1ccccc1` (configuration not stated), for which the growth inhibition in assay [1] (setting [7]) is -1%; in assay [1] (setting [8]), 97% (active); in assay [1] (at 50.0 µM), 95.8% (active); in assay [2] (setting [7]), 12%; in assay [2] (setting [8]), 98% (active); in assay [2] (at 50.0 µM), 97.1% (active). The growth inhibition is -13% in assay [3] (setting [7]); 98% (active) in assay [3] (setting [8]); 96.8% (active) in assay [3] (at 50.0 µM); -24% in assay [4] (setting [7]); 97% (active) in assay [4] (setting [8]); 94.3% (active) in assay [4] (at 50.0 µM). Moreover, the growth inhibition in assay [5] (setting [7]) was -1%; in assay [5] (setting [8]), 98% (active); in assay [5] (at 50.0 µM), 96.9% (active); in assay [6] (setting [7]), -3%; in assay [6] (setting [8]) it was 97% (active); in assay [6] (at 50.0 µM) it was 95.9% (active).
In the case of `CC12CCC(C(Br)(Br)C1=O)C2(C)C` (configuration not stated), the growth inhibition in assay [1] (setting [7]) was 29%; in assay [1] (setting [8]), 60%; in assay [1] (at 50.0 µM) it was 40.6%; in assay [2] (setting [7]), 17%; in assay [2] (setting [8]), 46%; in assay [2] (at 50.0 µM), 59.4%. Besides, the growth inhibition was 26% in assay [3] (setting [7]); 56% in assay [3] (setting [8]); 72.1% (active) in assay [3] (at 50.0 µM); 22% in assay [4] (setting [7]); 41% in assay [4] (setting [8]); 30.5% in assay [4] (at 50.0 µM). The growth inhibition in assay [5] (setting [7]) was 18%; in assay [5] (setting [8]), 74% (active); in assay [5] (at 50.0 µM), 86.8% (active); in assay [6] (setting [7]), 16%; in assay [6] (setting [8]) it was 68%; in assay [6] (at 50.0 µM), 88.7% (active).
In the case of `O=[N+]([O-])c1cc2[nH]cnc2c([N+](=O)[O-])c1NCc1ccccc1`, the growth inhibition in assay [1] (setting [7]) is 0%; in assay [1] (setting [8]), 47%; in assay [1] (at 50.0 µM) it was 68.5%; in assay [2] (setting [7]), 0%; in assay [2] (setting [8]), 29%; in assay [2] (at 50.0 µM) it was 34.3%. Further, the growth inhibition in assay [3] (setting [7]) was -1%; in assay [3] (setting [8]) it was 45%; in assay [3] (at 50.0 µM), 80.5% (active); in assay [4] (setting [7]), -2%; in assay [4] (setting [8]) it was 34%; in assay [4] (at 50.0 µM), 24.2%. The growth inhibition in assay [5] (setting [7]) was -4%; in assay [5] (setting [8]), 25%; in assay [5] (at 50.0 µM), 33.1%; in assay [6] (setting [7]), -3%; in assay [6] (setting [8]) it was 44%; in assay [6] (at 50.0 µM), 72.5% (active).
For `CCCCCCCCCc1c(O)c(O)c(CCCCCCCCC)c(CCCCCCCCC)c1CCCCCCCCC`, the growth inhibition was 1% in assay [1] (setting [7]); 27% in assay [1] (setting [8]); 54.9% in assay [1] (at 50.0 µM); -11% in assay [2] (setting [7]); 30% in assay [2] (setting [8]); -5.95% in assay [2] (at 50.0 µM). Further, the growth inhibition in assay [3] (setting [7]) is -10%; in assay [3] (setting [8]), 28%; in assay [3] (at 50.0 µM), 54.9%; in assay [4] (setting [7]), 33%; in assay [4] (setting [8]), 55%; in assay [4] (at 50.0 µM) it was 49.9%. Further, the growth inhibition was -6% in assay [5] (setting [7]); 87% (active) in assay [5] (setting [8]); 55.4% in assay [5] (at 50.0 µM); -6% in assay [6] (setting [7]); 38% in assay [6] (setting [8]); 85.3% (active) in assay [6] (at 50.0 µM).
For the compound `CS(=O)(=O)OCCN(CCOS(C)(=O)=O)c1ccc(C=Nc2cccc(Br)c2)c(Cl)c1`, the growth inhibition in assay [1] (setting [7]) was 1%; in assay [1] (setting [8]) it was 22%; in assay [1] (at 50.0 µM), 41.5%; in assay [2] (setting [7]), -3%; in assay [2] (setting [8]) it was 1%; in assay [2] (at 50.0 µM) it was -2.3%. Also, the growth inhibition in assay [3] (setting [7]) is -3%; in assay [3] (setting [8]) it was 12%; in assay [3] (at 50.0 µM), 2.5%; in assay [4] (setting [7]), -4%; in assay [4] (setting [8]) it was -4%; in assay [4] (at 50.0 µM), -49.9%. Also, the growth inhibition in assay [5] (setting [7]) was 0%; in assay [5] (setting [8]), 1%; in assay [5] (at 50.0 µM), 6.85%; in assay [6] (setting [7]) it was 5%; in assay [6] (setting [8]), 36%; in assay [6] (at 50.0 µM), 68.5%.
For the compound `Cc1cc(=O)n(-c2ccc(F)cc2)n1C`, the growth inhibition in assay [1] (setting [7]) is 1%; in assay [1] (setting [8]) it was 0%; in assay [1] (at 50.0 µM) it was 30.9%; in assay [2] (setting [7]), -6%; in assay [2] (setting [8]), 1%; in assay [2] (at 50.0 µM), -5.7%. Moreover, the growth inhibition was 0% in assay [3] (setting [7]); 2% in assay [3] (setting [8]); 31.7% in assay [3] (at 50.0 µM); 3% in assay [4] (setting [7]); 15% in assay [4] (setting [8]); 22.9% in assay [4] (at 50.0 µM). Further, the growth inhibition is 0% in assay [5] (setting [7]); -2% in assay [5] (setting [8]); 25.4% in assay [5] (at 50.0 µM); 2% in assay [6] (setting [7]); -16% in assay [6] (setting [8]); -23.6% in assay [6] (at 50.0 µM).
With `CCc1cccc(CC)c1NC(=O)C(C#N)C1=C(Cl)C(=O)c2ccccc2C1=O` (configuration not stated), the growth inhibition in assay [1] (setting [7]) is 63%; in assay [1] (setting [8]), 97% (active); in assay [1] (at 50.0 µM), 89.8% (active); in assay [2] (setting [7]), 92% (active); in assay [2] (setting [8]), 98% (active); in assay [2] (at 50.0 µM), 93.5% (active). The growth inhibition was 73% (active) in assay [3] (setting [7]); 99% (active) in assay [3] (setting [8]); 90% (active) in assay [3] (at 50.0 µM); 36% in assay [4] (setting [7]); 99% (active) in assay [4] (setting [8]); 91.3% (active) in assay [4] (at 50.0 µM). Also, the growth inhibition is 67% in assay [5] (setting [7]); 99% (active) in assay [5] (setting [8]); 92.1% (active) in assay [5] (at 50.0 µM); 75% (active) in assay [6] (setting [7]); 96% (active) in assay [6] (setting [8]); 90.5% (active) in assay [6] (at 50.0 µM).
As to `Nc1c(NCc2ccccc2)ccc2ncccc12`, the growth inhibition is -10% in assay [1] (setting [7]); 93% (active) in assay [1] (setting [8]); 95.2% (active) in assay [1] (at 50.0 µM); -17% in assay [2] (setting [7]); 97% (active) in assay [2] (setting [8]); 93.4% (active) in assay [2] (at 50.0 µM). Besides, the growth inhibition in assay [3] (setting [7]) is -7%; in assay [3] (setting [8]), 94% (active); in assay [3] (at 50.0 µM), 93.2% (active); in assay [4] (setting [7]), -7%; in assay [4] (setting [8]) it was 71% (active); in assay [4] (at 50.0 µM), 96.4% (active). The growth inhibition is 2% in assay [5] (setting [7]); 93% (active) in assay [5] (setting [8]); 98% (active) in assay [5] (at 50.0 µM); 6% in assay [6] (setting [7]); 96% (active) in assay [6] (setting [8]); 98.1% (active) in assay [6] (at 50.0 µM).
